Assay results: publication PMC4336329 (PLoS ONE, 2015)
About 14,000 (4.5%) of roughly 310,000 compounds showed an effect of 50% or more. The effect is printed as a negative number. This excerpt belongs to a sample that is enriched for strong results.

Target: human ether-à-go-go-related gene (hERG) potassium channel (human, UniProt Q12809)
Experiment: primary screen, population patch clamp on CHO cells stably expressing hERG; higher = less effect of the substance
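Further: peak tail current of the secondary pulse compared with the same well before compound.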

Sequence of human ether-à-go-go-related gene (hERG) potassium channel (Q12809 whole entry, looked up): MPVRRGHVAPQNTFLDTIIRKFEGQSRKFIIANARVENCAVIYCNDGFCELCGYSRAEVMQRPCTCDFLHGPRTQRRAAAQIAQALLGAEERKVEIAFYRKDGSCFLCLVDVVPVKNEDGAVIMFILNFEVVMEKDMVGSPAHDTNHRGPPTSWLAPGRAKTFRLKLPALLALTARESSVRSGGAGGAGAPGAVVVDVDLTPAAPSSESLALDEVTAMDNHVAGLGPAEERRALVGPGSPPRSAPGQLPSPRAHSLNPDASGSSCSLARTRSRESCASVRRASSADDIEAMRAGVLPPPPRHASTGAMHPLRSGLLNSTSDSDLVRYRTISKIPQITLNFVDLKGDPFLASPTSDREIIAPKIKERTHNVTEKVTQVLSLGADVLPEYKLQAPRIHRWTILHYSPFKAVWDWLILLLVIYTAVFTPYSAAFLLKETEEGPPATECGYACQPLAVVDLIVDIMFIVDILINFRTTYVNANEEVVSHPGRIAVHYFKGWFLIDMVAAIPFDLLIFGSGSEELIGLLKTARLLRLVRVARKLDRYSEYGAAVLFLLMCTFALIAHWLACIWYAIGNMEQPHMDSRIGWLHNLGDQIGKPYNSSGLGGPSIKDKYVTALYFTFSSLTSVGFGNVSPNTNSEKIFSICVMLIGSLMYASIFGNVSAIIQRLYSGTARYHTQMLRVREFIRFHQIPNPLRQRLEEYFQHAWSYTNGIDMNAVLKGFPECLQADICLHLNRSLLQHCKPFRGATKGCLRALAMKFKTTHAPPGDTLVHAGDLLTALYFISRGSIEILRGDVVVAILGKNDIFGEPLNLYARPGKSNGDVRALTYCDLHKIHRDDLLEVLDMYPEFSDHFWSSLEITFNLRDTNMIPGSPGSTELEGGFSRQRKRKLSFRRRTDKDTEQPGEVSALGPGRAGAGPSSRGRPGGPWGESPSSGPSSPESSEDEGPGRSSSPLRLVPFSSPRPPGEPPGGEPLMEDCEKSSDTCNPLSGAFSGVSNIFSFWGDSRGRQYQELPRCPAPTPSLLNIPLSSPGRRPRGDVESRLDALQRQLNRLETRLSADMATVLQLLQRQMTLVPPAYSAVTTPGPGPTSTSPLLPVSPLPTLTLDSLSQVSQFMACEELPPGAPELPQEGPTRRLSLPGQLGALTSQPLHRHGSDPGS

Row | SMILES | hERG current change (%, negative = inhibition) at 10uM
1 | Clc1cc(Br)ccc1OCCOCCN1CCOCC1 | -36.7%
2 | Cc1ccc(/C=C2\C(=N)N3N=C(CC(=O)N4CCOCC4)SC3=NC2=O)o1 | 12.2%
3 | Cc1ccc(OCc2ccc(C(=O)Nc3ccc(S(N)(=O)=O)cc3)o2)cc1 | 12.4%
4 | Brc1cccc(-c2nnc3n2CCC3)c1 | 2.98%
5 | CC1CC(C)CN(CCOc2ccccc2-c2ccccc2)C1.O=C(O)C(=O)O (centres unmarked) | -68.5%
6 | CC1(C)CC(=O)C(C=Nc2ccc(Cl)cn2)=C(O)C1 | 11.6%
7 | CC(=NCCC1=CCCCC1)c1c(O)n(-c2ccccc2)c(=O)[nH]c1=O | 4.58%
8 | CCCc1cc(=O)[nH]c(SCC(=O)Nc2nonc2C)n1 | 4.4%
9 | CCOc1ccc(C(=O)NCC(=O)N2CCN(C/C=C/c3ccccc3)CC2)cc1OCC | -41.7%
10 | Cc1[nH]c2ccccc2c1/C=N/NC(N)=S | 2.1%
11 | COc1ccc(NC(=S)NC(NC(=O)CF)C(Cl)(Cl)Cl)cc1[N+](=O)[O-] (centres unmarked) | 15%
12 | CCOC(=O)C1CCN(C(=O)C2CCCN(S(=O)(=O)c3ccc(OC)c(Cl)c3)C2)CC1 (centres unmarked) | -67.2%
13 | O=C(N/N=C/C=C/c1ccccc1)c1cccc(Br)c1 | 5.3%
14 | CCOC(=O)N1CCN(C(=O)c2ccc(CNS(=O)(=O)c3ccc(OC)cc3)cc2)CC1 | -4.84%
15 | O=C(NCCc1c[nH]c2ccccc12)c1c(Cl)nc2sccn12 | 15.4%
16 | COc1cc(NC(=O)Cc2cccs2)c(C(=O)O)cc1OC | 21.7%
17 | CCCSc1nc2c(c(=O)[nH]c(=O)n2C)n1Cc1ccccc1 | -17.4%
18 | c1ccc2c(NC3CCCC3)nnc(NC3CCCC3)c2c1 | -74.9%
19 | CNC(=O)C(C)c1ncc(C(F)(F)F)cc1Cl (centres unmarked) | 17.6%
20 | COc1ccc(NC(=O)CC2Oc3ccc(C)cc3NC2=O)cc1 (centres unmarked) | 11.3%
21 | O=C(Nc1c2c(nc3ccccc13)CCCC2)c1ccccc1F | -3%
22 | CC(C)(C)C1CCC(=NOC(=O)c2ccc(F)cc2)CC1 (centres unmarked) | 15.7%

Row | SMILES | hERG current change (%, negative = inhibition) at 10uM
23 | COc1ccccc1C(=O)C1CCCN(C(=O)c2cc(C(C)C)no2)C1 (centres unmarked) | -5.26%
24 | O=C(COc1ccc2c(c1)C(=O)CC1(CCCCC1)O2)NCc1ccccn1 | -33.9%
25 | O=C(CSc1ccc(-c2ccco2)nn1)Nc1cccc(F)c1 | -55.2%
26 | S=C(NCc1ccccc1)N1CCN(C2CCCCC2)CC1 | -62.6%
27 | O=C(O)C(=O)O.O=C1CCCN1CN1CCCCC1 | 0.00358%
28 | CCN(CC(=O)Nc1c(F)cccc1F)C(=O)CN1C(=O)NC2(CCCC2)C1=O | 22.5%
29 | Cc1nn(-c2ccccc2)c(C)c1/C=N/NC(=O)c1cc(C(C)(C)C)[nH]n1 | -9.72%
30 | O=C(NCC(c1ccco1)N1CCc2ccccc2C1)c1ccccc1 (centres unmarked) | -19%
31 | CN(C)c1nc(OCC(=O)NC(C)(C)C)nc(N(C)C)n1 | 8.21%
32 | Cc1ccc(CNC(=O)CN2CCN(c3ccc(F)cc3)CC2)cc1 | -50.8%
33 | O=C(COc1cccc2c1CCN(Cc1ccc(Br)cc1)C2=O)N1CCOCC1 | -58.4%
34 | O=C(NCCCN1CCC(Cc2ccccc2)CC1)C1CC(=O)N(C2CCCCCC2)C1 (centres unmarked) | -66.8%
35 | COc1ccc(-n2ccnc2CN2CCN(C3CCCC3)C(CCO)C2)cc1 (centres unmarked) | -29.1%
36 | Cc1ccc(C)c(N2CCN(c3ccncc3N)CC2)c1 | -47.8%
37 | COc1ccc(C(CC(=O)NCCN2CCOCC2)NS(=O)(=O)c2ccc(C)cc2)cc1 (centres unmarked) | 5.28%
38 | CCOC(=O)c1cnc2c(Cl)cc(Cl)cc2c1NCCCN1CCOCC1 | -4.47%
39 | CC(C)C(=O)Nc1ccc(C(=O)NNC(=O)c2ccco2)cc1 | 7.75%
40 | O=C(NCC1CCC(C(=O)O)CC1)OCc1ccccc1 (centres unmarked) | 3.13%
41 | COc1cc(C)c(-c2nc(CN3C[C@@H]4C[C@@H](C3)c3cccc(=O)n3C4)c(C)o2)cc1C | -57.6%
42 | COc1ccc(NC(=S)N(CCN(C)C)C(C)c2ccncc2)cc1Cl (centres unmarked) | -59.9%
43 | CCC(=NCc1ccccc1)c1c(C(F)(F)F)[nH]n(-c2nc3ccccc3s2)c1=O | 12.6%
44 | CCCCCn1c(-c2ccco2)nc2nc3ccccc3nc21 | -67.5%
